Measured values: the supplement of paper PMC12350171
Structures can show the parent of a compound that is named as a salt.

What was measured:
Conditions in all cases: 20 µM
[1] = test system: Salmonella enterica typhimurium; experiment: growth AUC normalised to DMSO control (fraction of control); higher = less growth inhibition, active = hit call of the paper
In short: (§1)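 After two anaerobic passages, pathogens were added at a starting OD578 of 0.01 to pre-reduced mGAM plates holding compound at 20 μM with 1% DMSO; hemin and NAD were supplemented for Haemophilus parainfluenzae. Sealed with breathable membranes, plates were read at OD578 hourly for 24 h, in three biological replicates. The trapezoidal rule, applied up to the exponential-to-stationary transition, gave the growth-curve AUC, which was normalised to DMSO controls on the same plate.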

Shigella flexneri = experiment: as above
In short: as §1

Vibrio cholerae = experiment: as above
In short: as §1

[2] = test system: Yersinia pseudotuberculosis; experiment: as above
In short: as §1

P. vulgatus RND KO = experiment: growth AUC normalised to DMSO control (median) (fraction of control); higher = less growth inhibition, active = hit call of the paper
In short: (§2)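 Area under the growth curve, calculated by the trapezoidal rule up to entry into stationary phase, was normalised to vehicle wells on the same plate. Strains had been passaged twice overnight without oxygen and then grown in mGAM in 96-well plates from OD578 0.01, each with an approved-drug library compound at 20 μM in 1% DMSO. OD578 was read hourly over 24 h in an anaerobic incubator, and the median of three biological replicates is given.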

P. vulgatus WT = experiment: as above
In short: as §2

[3] = test system: S. enterica typhimurium WT; experiment: as above
In short: as §2

[4] = test system: S. enterica typhimurium tolC KO; experiment: as above
In short: as §2

Measured: growth AUC normalised to DMSO control
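Throughout, for growth AUC normalised to DMSO control (median): active when median AUC fell below 0.1.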

COc1cccc(N(C)C(=S)Oc2ccc3c(c2)CCCC3)n1 [Liranaftate]
inactive: [1] 1.02 | Shigella flexneri 1.03 | Vibrio cholerae 1.01 | [2] 1.01 | P. vulgatus RND KO 1.03 | P. vulgatus WT 1.07 | [3] 0.996 | [4] 0.909

C[C@@H]1CN(c2c(F)c(N)c3c(=O)c(C(=O)O)cn(C4CC4)c3c2F)C[C@H](C)N1 [Sparfloxacin]
active: [1] 0.00775 | Shigella flexneri 0.047 | Vibrio cholerae 0.0469 | [2] 0.0357 | P. vulgatus RND KO 0.0205 | P. vulgatus WT 0.0159 | [3] 0.0129 | [4] 0.00501

CCOc1nc2cccc(C(=O)O)c2n1Cc1ccc(-c2ccccc2-c2nnn[nH]2)cc1 [Candesartan]
inactive: [1] 1.01 | Shigella flexneri 1.02 | Vibrio cholerae 1.04 | [2] 1.01 | P. vulgatus RND KO 1.01 | P. vulgatus WT 1 | [3] 1.01 | [4] 0.987

COc1ccc([C@@H]2CC(=O)c3c(O)cc(O[C@@H]4O[C@H](CO[C@@H]5O[C@@H](C)[C@H](O)[C@@H](O)[C@H]5O)[C@@H](O)[C@H](O)[C@H]4O)cc3O2)cc1O [Hesperidin]
inactive: [1] 1.03 | Shigella flexneri 1.04 | Vibrio cholerae 1.07 | [2] 1.01 | P. vulgatus RND KO 1.03 | P. vulgatus WT 1 | [3] 1 | [4] 1.01

O=C1CCc2ccc(OCCCCN3CCN(c4cccc(Cl)c4Cl)CC3)cc2N1 [Aripiprazole]
inactive: [1] 1.02 | Shigella flexneri 1.03 | Vibrio cholerae 1.02 | [2] 1.01 | P. vulgatus RND KO 0.889 | P. vulgatus WT 0.891 | [3] 1.01 | [4] 0.92

CN1CCN(C(c2ccccc2)c2ccccc2)CC1 [Cyclizine hydrochloride]
inactive: [1] 0.987 | Shigella flexneri 1.01 | Vibrio cholerae 0.982 | [2] 0.995 | P. vulgatus RND KO 1.02 | P. vulgatus WT 1.04 | [3] 1.01 | [4] 0.998

CCN(CC)CCOC(=O)C1(C2CCCCC2)CCCCC1 [Dicyclomine hydrochloride]
inactive: [1] 0.935 | Shigella flexneri 0.978 | Vibrio cholerae 0.889 | [2] 0.98 | P. vulgatus RND KO 1 | P. vulgatus WT 1.02 | [3] 0.999 | [4] 0.933

O=C1NCCN1CCN1CCC(c2cn(-c3ccc(F)cc3)c3ccc(Cl)cc23)CC1 [Sertindole]
inactive: [1] 1.02 | Shigella flexneri 1.04 | Vibrio cholerae 1.02 | [2] 1.01 | P. vulgatus RND KO 0.833 | P. vulgatus WT 0.905 | [3] 1 | [4] 0.949

C=CCSCC1Nc2cc(Cl)c(S(N)(=O)=O)cc2S(=O)(=O)N1 (stereo unspecified) [Althiazide]
inactive: [1] 1.04 | Shigella flexneri 1.08 | Vibrio cholerae 1.03 | [2] 0.985 | P. vulgatus RND KO 1.04 | P. vulgatus WT 1.08 | [3] 1.01 | [4] 1.01

O=C1CN(/N=C/c2ccc(-c3ccc([N+](=O)[O-])cc3)o2)C(=O)N1 [Dantrolene sodium salt]
inactive: [1] 1.04 | Shigella flexneri 0.97 | Vibrio cholerae 0.948 | [2] 0.986 | P. vulgatus RND KO 1.04 | P. vulgatus WT 1.03 | [3] 1.02 | [4] 0.825

CC(C)NCC(O)COc1ccc(CCOCC2CC2)cc1 (stereo unspecified) [Betaxolol hydrochloride]
inactive: [1] 0.998 | Shigella flexneri 0.988 | Vibrio cholerae 1 | [2] 1 | P. vulgatus RND KO 1.01 | P. vulgatus WT 1.01 | [3] 1.01 | [4] 1

O=C(NCCN1CCOCC1)c1ccc(Cl)cc1 [Moclobemide]
inactive: [1] 0.981 | Shigella flexneri 0.961 | Vibrio cholerae 0.957 | [2] 1.01 | P. vulgatus RND KO 0.994 | P. vulgatus WT 0.987 | [3] 0.998 | [4] 0.996

CCN(CC)C(=O)Nc1ccc(OCC(O)CNC(C)(C)C)c(C(C)=O)c1 (stereo unspecified) [Celiprolol hydrochloride]
inactive: [1] 0.995 | Shigella flexneri 0.992 | Vibrio cholerae 0.99 | [2] 1.01 | P. vulgatus RND KO 0.997 | P. vulgatus WT 1.01 | [3] 0.994 | [4] 0.994

O=C(O)CCC(=O)Nc1ccc(S(=O)(=O)Nc2nccs2)cc1 [Succinylsulfathiazole]
inactive: [1] 1 | Shigella flexneri 0.997 | Vibrio cholerae 0.999 | [2] 1 | P. vulgatus RND KO 1 | P. vulgatus WT 1.05 | [3] 1 | [4] 0.994

CCC(=O)[C@@]1(C)[C@H](C)C[C@H]2[C@@H]3CCC4=CC(=O)C=C[C@]4(C)[C@H]3[C@@H](O)C[C@@]21C [Rimexolone]
inactive: [1] 1.01 | Shigella flexneri 1.01 | Vibrio cholerae 1.01 | [2] 0.997 | P. vulgatus RND KO 1.03 | P. vulgatus WT 1.07 | [3] 1 | [4] 0.999

CC(Oc1c(Cl)cccc1Cl)C1=NCCN1 (stereo unspecified) [Lofexidine]
inactive: [1] 1.01 | Shigella flexneri 1 | Vibrio cholerae 1.01 | [2] 1.01 | P. vulgatus RND KO 1.02 | P. vulgatus WT 1.03 | [3] 1.02 | [4] 1

CC(=O)N1CCN(c2ccc(OCC3COC(Cn4ccnc4)(c4ccc(Cl)cc4Cl)O3)cc2)CC1 (stereo unspecified) [Ketoconazole]
inactive: [1] 1.01 | Shigella flexneri 0.998 | Vibrio cholerae 0.988 | [2] 0.984 | P. vulgatus RND KO 0.955 | P. vulgatus WT 0.972 | [3] 0.998 | [4] 0.884

O=c1oc2ccccc2c(O)c1Cc1c(O)c2ccccc2oc1=O [Dicumarol]
inactive: [1] 0.986 | Shigella flexneri 1 | Vibrio cholerae 0.891 | [2] 1 | P. vulgatus RND KO 0.877 | P. vulgatus WT 0.945 | [3] 1 | [4] 0.891

CN(C)[C@@H]1C(=O)C(C(N)=O)=C(O)[C@@]2(O)C(=O)C3=C(O)c4c(O)ccc(Cl)c4[C@@H](O)[C@H]3C[C@@H]12 [Demeclocycline hydrochloride]
active: [1] 0.00255 | Shigella flexneri 0.0177 | Vibrio cholerae 0.056 | [2] 0.0357 | P. vulgatus RND KO 0.015 | P. vulgatus WT 0.0137 | [3] 0.00782 | [4] 0.00561

O=C1c2ccccc2C(=O)C1c1ccccc1 [Phenindione]
inactive: [1] 0.982 | Shigella flexneri 0.956 | Vibrio cholerae 0.983 | [2] 0.983 | P. vulgatus RND KO 0.997 | P. vulgatus WT 0.989 | [3] 0.998 | [4] 0.977

C#CCN(C)Cc1ccccc1 [Pargyline hydrochloride]
inactive: [1] 0.964 | Shigella flexneri 1.03 | Vibrio cholerae 0.942 | [2] 0.994 | P. vulgatus RND KO 1.01 | P. vulgatus WT 1 | [3] 1 | [4] 1.01

Cc1cc(=O)oc2cc(O)ccc12 [Hymecromone]
inactive: [1] 1.01 | Shigella flexneri 1 | Vibrio cholerae 0.998 | [2] 0.95 | P. vulgatus RND KO 1.03 | P. vulgatus WT 1.05 | [3] 0.999 | [4] 1.02

CC(C)C(=O)c1c(C(C)C)nn2ccccc12 [Ibudilast]
inactive: [1] 1.01 | Shigella flexneri 1.01 | Vibrio cholerae 1.05 | [2] 0.994 | P. vulgatus RND KO 0.949 | P. vulgatus WT 0.956 | [3] 1 | [4] 0.33

COc1ccc(C(=O)NCc2ccc(OCCN(C)C)cc2)cc1OC [Itopride]
inactive: [1] 0.996 | Shigella flexneri 1.05 | Vibrio cholerae 1.07 | [2] 1.03 | P. vulgatus RND KO 1.02 | P. vulgatus WT 1.06 | [3] 1.02 | [4] 1

CC(=O)NS(=O)(=O)c1ccc(N)cc1 [Sulfacetamide sodic hydrate]
inactive: [1] 1 | Shigella flexneri 1.01 | Vibrio cholerae 0.988 | [2] 0.998 | P. vulgatus RND KO 1.01 | P. vulgatus WT 1.05 | [3] 1.01 | [4] 0.997

CCN(CC)C(=O)N1CCN(C)CC1 [Diethylcarbamazine citrate]
inactive: [1] 0.959 | Shigella flexneri 0.973 | Vibrio cholerae 0.983 | [2] 0.998 | P. vulgatus RND KO 0.995 | P. vulgatus WT 0.978 | [3] 0.999 | [4] 0.995

CCN(CC)CCCC(C)Nc1c2ccc(Cl)cc2nc2ccc(OC)cc12 (stereo unspecified) [Quinacrine dihydrochloride hydrate]
inactive: [1] 0.957 | Shigella flexneri 0.933 | Vibrio cholerae 1.04 | [2] 0.996 | P. vulgatus RND KO 1.01 | P. vulgatus WT 0.986 | [3] 0.99 | [4] 0.978

CC[C@H]1OC(=O)[C@H](C)[C@@H](O[C@H]2C[C@@](C)(OC)[C@@H](O)[C@H](C)O2)[C@H](C)[C@@H](O[C@@H]2O[C@H](C)C[C@H](N(C)C)[C@H]2O)[C@](C)(O)C[C@@H](C)C(=O)[C@H](C)[C@@H](O)[C@]1(C)O [Erythromycin]
active: [1] 0.74 | Shigella flexneri 0.6 | Vibrio cholerae 0.0246 | [2] 0.767 | P. vulgatus RND KO 0.0145 | P. vulgatus WT 0.00909 | [4] 0.00339
inactive: [3] 0.811

CC(=O)NCCCS(=O)(=O)O [Acamprosate calcium]
inactive: [1] 1 | Shigella flexneri 1.02 | Vibrio cholerae 1 | [2] 0.99 | P. vulgatus RND KO 1.02 | P. vulgatus WT 1.03 | [3] 1 | [4] 0.996

CCn1nc(C(=O)O)c(=O)c2cc3c(cc21)OCO3 [Cinoxacin]
inactive: P. vulgatus RND KO 1 | P. vulgatus WT 1.01
active: [1] 0.0189 | Shigella flexneri 0.0786 | Vibrio cholerae 0.0544 | [2] 0.0459 | [3] 0.0574 | [4] 0.0349

Nc1ccc(S(=O)(=O)Nc2nccs2)cc1 [Sulfathiazole]
inactive: [1] 1.02 | Shigella flexneri 1 | Vibrio cholerae 1.01 | [2] 1.01 | P. vulgatus RND KO 0.995 | P. vulgatus WT 1.01 | [3] 0.985 | [4] 0.974

Clc1ccc(C(Cn2ccnc2)OCc2c(Cl)cccc2Cl)c(Cl)c1 (stereo unspecified) [Isoconazole]
inactive: [1] 0.997 | Shigella flexneri 1.01 | Vibrio cholerae 0.949 | [2] 1.01 | P. vulgatus RND KO 0.95 | P. vulgatus WT 0.949 | [3] 0.995 | [4] 0.953
